TGFb inhibitor: blocks TGF-b signaling; Potency, µM (doses to about 46.1 µM), for inactives: at the highest dose activity, negative = inhibition, actives largely listed as inhibitors; hit rate 1.2% among 410,000; HepG2 CAGA-GFP TGF-b/SMAD3 reporter, GFP fluorescence, 18 h; TGF-beta stimulated, 500 pg/mL final; AID 588855; further: on the % scale 0 is the no-effect control and ±100 the full control effect; nearly all actives have a fitted effect of over 65% in size
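HEPG2 CAGA-GFP cells (1000/well, DMEM with 1% FBS) were pre-incubated 2 h at 37 degrees C, given compound by pin tool, then stimulated with TGF-beta at 500 pg/mL final for 18 h before per-cell GFP fluorescence imaging.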
TDP1 cell noCPT: qHTS for Inhibitors of human tyrosyl-DNA phosphodiesterase 1 (TDP1): qHTS in cells in absence of CPT; DT40 Tdp1-/- hTDP1 cells, no CPT, ATP luminescence, 48 h; Potency, µM (top dose mostly 46.2 µM), for the others: at the top dose activity change, negative = growth inhibition, usual class: inhibitors; hit rate 15% among 420,000; AID 686978, 2013; further: on the % scale 0 is the no-effect control and ±100 the full control effect; nearly all actives have a fitted effect of over 55% in size
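Chicken DT40 Tdp1-/- cells complemented with human TDP1, screened without camptothecin (DMSO vehicle only), 400 cells/well. Compounds pin-transferred, cells incubated at 37 °C for at least 48 hr. Growth read as ATP-dependent luminescence (CellTiter-Glo, 30 min at RT).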
ATXN2 expr inh: inhibitors of ATXN2 expression. HEK-293 ATXN2-luciferase reporter, luminescence, 24 h. Potency, µM (top dose mostly 57 µM), inactives show top-dose activity change, negative = inhibition, usual class: inhibitors. hit rate 0.72% among 360,000. AID 1745845; further: on the % scale 0 is the no-effect control and ±100 the full control effect; nearly all actives have a fitted effect of over 55% in size
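ATXN2-luciferase reporter cells (luciferase flanked by upstream and downstream ATXN2 gene portions) were treated 24 h at 37 °C with compounds at up to 57 uM. SteadyGlo luminescence gave expression; GF-AFC fluorescence gave viability.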
TDP1 cell CPT: growth inhibition of DT40 Tdp1-/-;hTDP1 cells with camptothecin (screen for TDP1 inhibitors) | chicken DT40 Tdp1-/-;hTDP1 cells + 20 nM CPT, ATP luminescence, 48 h | Potency, µM (doses to about 46.2 µM), inactives show at the highest dose activity change, negative = growth inhibition, most hits filed as inhibitors | hit rate 12% among 420,000 | AID 686979; further: on the % scale 0 is the no-effect control and ±100 the full control effect; nearly all actives have a fitted effect of over 55% in size
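Chicken DT40 Tdp1-/- cells stably complemented with human TDP1 were seeded at 400 cells/well in medium containing 20 nM camptothecin, exposed to pin-transferred compounds, and grown at 37 °C for at least 48 hr. Viability was read as ATP luminescence.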
HepG2 viability: counter-screen for TGF-b inhibitors: cytotoxicity in HepG2 cells. HepG2 CAGA-GFP viability, ATP luminescence, 18 h. hit rate 0.76% among 410,000. Potency, µM (titrated, usually from 46.1 µM), for the others: at the top dose activity change, negative = cytotoxicity, usual class: cytotoxic
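CellTiter-Glo luminescence gave cytotoxicity after 18 hours at 37 degrees C. The cells were HepG2 CAGA-GFP in 1% FBS DMEM, stimulated with 500 pg/mL TGF-beta after compound addition. %Activity was normalised to no-cell wells (complete cell-killing) and DMSO (no toxicity), and curves were fitted and classified.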
S2 tox: reduces viability in counter-screen for ATXN expression inhibitors. S2 cells (HEK-293 line with an ATXN2-luciferase reporter) viability, CellTiter-Fluor protease fluorescence, 24 h. Potency, µM (series often up to 56.7 µM), actives largely listed as cytotoxic. hit rate 0.49% among 400,000; further: nearly all actives have a fitted effect of over 40% in size
Starred values were filed as active, the others as inactive; i = inactive; ? = inconclusive; . = no result shown; [ ] = remark or other dose. An excerpt weighted towards active compounds, which were near 17% of everything screened. The call rests on the fitted dose curve; in most records, active means well fitted curve in the direction sought with a large enough effect; inconclusive means small, poorly fitted or top-dose-only effect, or another doubt; inactive means no such curve, though single readings can be large; an effect the other way counts as inactive or inconclusive. Potency means the concentration at half of the fitted maximal effect.

SMILES	TGFb inhibitor	TDP1 cell noCPT	ATXN2 expr inh	TDP1 cell CPT	HepG2 viability	S2 tox
CCc1nnc(NC(=O)CSc2nccn2-c2cccc(C)c2C)s1	-21%	8.2µM*	-30%	16µM*	-16%	i
CC(C)c1ccc(NC(=O)C[n+]2ccn(C3=C([O-])c4ccccc4C3=O)c2)cc1	-9%	-26%	1%	-1%	-3%	i
CCC1=C(c2ccc(C)cc2)S(=O)(=O)N=C1N1CCC(C(=O)Nc2ccccc2F)CC1	-24%	?	-18%	?	-4%	i
COc1ccc(NC(=O)CCCN2C(=O)C(c3ccccc3)Oc3cccnc32)c(OC)c1 (centres undefined)	-11%	23µM*	7%	18µM*	-15%	i
COc1ccc(Cl)cc1NC(=O)c1ncn(-c2ccccc2)n1	-2%	?	0%	-22%	-14%	i
CN1CCc2c(sc3nc(NN)n(-c4ccc(Cl)cc4)c(=O)c23)C1	-9%	?	.	-23%	-10%	i
COc1ccccc1NC(=O)c1nc(SCc2ccccc2F)ncc1Cl	5%	-7%	.	?	4%	.
COc1ccc(C2(CNC(=O)c3ccc(N)cc3)CCCC2)cc1	-9%	?	.	-29%	-7%	i
Fc1ccc(Nc2c(-c3ccco3)nc3ccccn23)cc1	?	5.8µM*	-9%	15µM*	-23%	i
CCOC(=O)C1(C)CCCN1C(=O)c1ccc(C(F)(F)F)nc1C (centres undefined)	11%	0%	14%	1%	-2%	i
COc1ccc(CC(=O)NNC(=O)c2ccco2)cc1	9%	11%	-4%	-1%	5%	i
CCC1(CC)NC(=O)N(CC(=O)Nc2cccc3ccccc23)C1=O	-15%	-3%	1%	-19%	-30%	i
Cc1ccc(CNC(=O)CCc2nc3cccnc3n2Cc2ccccc2)cc1	-3%	?	-1%	15µM*	-19%	i
CCCC(c1nnnn1C(C)(C)CC)N(Cc1ccco1)Cc1cc2ccc(OC)cc2[nH]c1=O (centres undefined)	?	?	?	?	6%	?
COc1cc(/C=C/C(=O)c2ccc(C)c([N+](=O)[O-])c2)cc(OC)c1O	13µM*	15µM*	?	16µM*	-44%	i
COC(=O)CC1(CC(N)=O)SCCS1	?	?	-9%	-21%	14µM*	i
CCc1ccc(NC(=O)C(=O)NCC(c2cccnc2)N2CCN(C)CC2)cc1 (centres undefined)	13%	?	-17%	-23%	-42%	i
CC1CC(C)CN(C(C(=O)NC2CCCCC2)c2cc3ccccc3o2)C1 (centres undefined)	16µM*	26µM*	-32%	?	-24%	i
O=C(Nc1cccnc1)c1cccc(S(=O)(=O)N2CCc3ccccc32)c1	-20%	?	-15%	26µM*	-6%	i
Cc1ccccc1CN1CCc2cc([N+](=O)[O-])ccc21	-18%	18µM*	?	?	13µM*	i
O=C1/C(=C/c2ccc(N3CCCC3)cc2)NC(=S)N1C1CC1	43%	16µM*	16%	16µM*	-26%	i
Cc1ccc(NC(=O)c2c(NC(=O)Cc3ccccc3)sc3c2CCC3)cc1	10%	?	14%	-1%	0%	i
CCn1c2ccccc2c2nc3cc(S(=O)(=O)N4CCOCC4)ccc3nc21	?	13µM*	-12%	15µM*	7%	i
COc1cccc(-c2nc(CS(=O)(=O)CC(=O)NCc3ccc(C)cc3)c(C)o2)c1	?	?	.	23µM*	-17%	.
Cc1nc(Cl)c(C(=O)NC(C)(C)C)c(C)c1Cl	3%	0%	-16%	0%	7%	i
SMILES	TGFb inhibitor	TDP1 cell noCPT	ATXN2 expr inh	TDP1 cell CPT	HepG2 viability	S2 tox
COC1=CC(=O)OC(c2ccc(C(F)(F)F)cc2)C1 (centres undefined)	.	1%	.	2%	.	.
CCCN1CCN(C(=O)c2ccc(CS(=O)c3ccc(Br)cc3)o2)CC1 (centres undefined)	8%	-8%	.	?	-3%	i
Cc1nc2ccc(NS(=O)(=O)c3c(C)c(C)cc(C)c3C)cc2s1	-13%	21µM*	-28%	?	-7%	i
CCc1ccc(NC(=O)C2CCCN(S(=O)(=O)c3ccc4c(c3)oc(=O)n4C)C2)cc1 (centres undefined)	-18%	-27%	10%	-19%	-6%	i
Cc1ccc(Cn2c(C3CCCN3c3nc(C)cs3)nc3cc(C(F)(F)F)ccc32)cc1 (centres undefined)	?	21µM*	?	?	-5%	?
Cn1c(=O)c2sccc2n2c(CCCC(=O)Nc3ccc(Oc4ccc(Cl)cc4)cc3)nnc12	?	18µM*	.	?	-52%	.
O=C(NCc1ccccc1)c1cccc(COc2cc(Cl)ccc2Cl)c1	0%	?	16%	-10%	-2%	i
CCn1cc(CCC(=O)NC(C)c2ccccc2)c2ccccc21 (centres undefined)	11%	-4%	-15%	-13%	6%	i
CCOC(=O)C1=CCC(c2ccc(Cl)cc2)N(S(=O)(=O)c2ccc(C)cc2)C1 (centres undefined)	?	18µM*	-18%	23µM*	-37%	i
CCCCNC(=S)N(Cc1ccco1)Cc1cc2cc3c(cc2[nH]c1=O)OCCO3	1%	10%	2%	7%	2%	?
CCn1c(CSCc2ccc(Cl)cc2)n[nH]c1=S	-16%	8.2µM*	-19%	?	-18%	i
COc1cc(NC(=O)CSCC(=O)N(C)C2CCCCC2)cc(OC)c1	2%	-19%	-2%	-16%	1%	i
Cn1cc(CCCC(=O)NCc2cccc(Br)c2)c2ccccc21	?	18µM*	.	?	-24%	.
Cc1ccc(C(=O)Nc2ccc(Br)cc2)cc1S(=O)(=O)N1CCOCC1	-10%	.	-17%	.	-50%	?
